This experiment is described as follows: CCTE_Padilla_ZF_Score.Any: CCTE's 144 Hour Post-fertilization zebrafish Assay Score for Any Mortality or Malformation, Padilla Lab (AID 2284416). In outline: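 Wild-type zebrafish embryos with chorions, one per well in 10% Hanks' from 6–8 hpf, dosed in sealed plates at 26 C, 14:10 h light:dark; rinsed at 5 dpf; blinded scoring at 6 dpf for death or malformation, versus DMSO.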

Structures are written as SMILES. Active and inactive are the calls of the source. The calls were made as follows: active = hit-call score of the fitted dose curve at least 0.9, where 1 is the maximum; inactive = score below 0.9.

In the case of `CCNS(=O)(=O)C(F)(F)C(F)(F)C(F)(F)C(F)(F)C(F)(F)C(F)(F)C(F)(F)C(F)(F)F`, the AC50 was 3.96 µM (active).

Source of the values: PubChem BioAssay (EPA / NIEHS).
